Data reported in PubChem BioAssay (EPA / NIEHS).
“And” between values parts separate entries of the source, which are not always exact repeats. Equal values may be shown once. The source made the active and inactive calls. How the source made its calls: active means hit-call score of the fitted dose curve at least 0.9, where 1 is the maximum; inactive means score below 0.9.

Legend:
[1] = BSK_CASM3C_SRB: Viability Assessment in the BioMAP Diversity Plus: CASM3C Assay (AID 2283050); details: primary human coronary artery smooth muscle cells;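 further: total protein by SRB staining as cytotoxicity measure in parallel cultures; cells exposed to compound for 24 h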
[2] = read-out: Thrombomodulin, THBD (gene 7056); test: BSK_CASM3C_Thrombomodulin: BioMAP Diversity Plus: CASM3C Assay for Thrombomodulin Biomarker Activity (AID 2283051); details: primary human coronary artery smooth muscle cells; actives raise or lower the signal;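 further: thrombomodulin protein level measured by ELISA 24 h after dosing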
[3] = read-out: Tissue Factor, F3 (gene 2152); test: BSK_CASM3C_TissueFactor: BioMAP Diversity Plus: CASM3C Assay for Tissue Factor Biomarker Activity (AID 2283052); details: primary human coronary artery smooth muscle cells; actives raise or lower the signal;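 further: cell surface tissue factor protein level read by ELISA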
[4] = read-out: Interferon-gamma inducible Protein 10 (IP10), CXCL10 (gene 3627); test: BSK_hDFCGF_IP10: BioMAP Diversity Plus: hDFCGF Assay for Interferon-gamma inducible Protein 10 (IP10) Biomarker Activity (AID 2283053); details: primary human foreskin fibroblasts; actives raise or lower the signal
In short: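 ELISA quantification of IP-10 after a 24 h chemical exposure of human dermal foreskin fibroblast primary cultures. Both increases and decreases versus DMSO fitted.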

[5] = read-out: Urokinase-type plasminogen activator receptor (uPAR), PLAUR (gene 5329); test: BSK_CASM3C_uPAR: BioMAP Diversity Plus: CASM3C Assay for Urokinase-type plasminogen activator receptor (uPAR) Biomarker Activity (AID 2283054); details: primary human coronary artery smooth muscle cells; actives raise or lower the signal;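 further: cell-surface uPAR protein level quantified by ELISA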
[6] = read-out: Vascular cell adhesion molecule 1 (VCAM1), VCAM1 (gene 7412); test: BSK_CASM3C_VCAM1: BioMAP Diversity Plus: CASM3C Assay for Vascular cell adhesion molecule 1 (VCAM1) Biomarker Activity (AID 2283055); details: primary human coronary artery smooth muscle cells; actives raise or lower the signal;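 further: VCAM-1 protein level quantified by ELISA on the cells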
[7] = read-out: Collagen III, COL3A1 (gene 1281); test: BSK_hDFCGF_CollagenIII: BioMAP Diversity Plus: hDFCGF Assay for Collagen III Biomarker Activity (AID 2283056); details: primary human foreskin fibroblasts; actives raise or lower the signal
In short: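 ELISA read-out of collagen III from human skin fibroblast cultures sampled 24 h post-dosing. Values were derived by bidirectional fitting relative to the DMSO vehicle control.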

[8] = read-out: Epidermal growth factor receptor (EGFR), EGFR (gene 1956); test: BSK_hDFCGF_EGFR: BioMAP Diversity Plus: hDFCGF Assay for Epidermal growth factor receptor (EGFR) Biomarker Activity (AID 2283057); details: primary human foreskin fibroblasts; actives raise or lower the signal
In short: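 EGFR levels by ELISA in human dermal fibroblast cultures, 24 h post-treatment, fitted bidirectionally versus DMSO. Parallel wells stained with sulforhodamine B to detect overt cytotoxicity.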

[9] = read-out: Interleukin-8 (IL8), CXCL8 (gene 3576); test: BSK_hDFCGF_IL8: BioMAP Diversity Plus: hDFCGF Assay for Interleukin-8 (IL8) Biomarker Activity (AID 2283058); details: primary human foreskin fibroblasts; actives raise or lower the signal
In short: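 Cells used are human skin primary fibroblasts. Chemical is added, cultures run 24 h, then IL-8 is quantified by ELISA, and gain or loss versus DMSO control is fitted in both directions.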

[10] = read-out: Macrophage colony-stimulating factor (MCSF), CSF1 (gene 1435); test: BSK_hDFCGF_MCSF: BioMAP Diversity Plus: hDFCGF Assay for Macrophage colony-stimulating factor (MCSF) Biomarker Activity (AID 2283060); details: primary human foreskin fibroblasts; actives raise or lower the signal
In short: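 Primary human foreskin fibroblasts dosed with chemical; 24 h later, M-CSF quantified by ELISA; curves fitted in both directions vs DMSO negative control.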

[11] = BSK_hDFCGF_SRB: Viability Assessment in the BioMAP Diversity Plus: hDFCGF Assay (AID 2283061); details: primary human foreskin fibroblasts;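 further: cells exposed to compound for 24 h before the read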
In short: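 Readout is SRB absorbance at 560 nm, reflecting total protein in parallel cultures of human foreskin fibroblasts harvested 24 h after chemical dosing. Activity was fitted bidirectionally relative to DMSO.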

[12] = read-out: TIMP metallopeptidase inhibitor 1 (TIMP1), TIMP1 (gene 7076); test: BSK_hDFCGF_TIMP1: BioMAP Diversity Plus: hDFCGF Assay for TIMP metallopeptidase inhibitor 1 (TIMP1) Biomarker Activity (AID 2283062); details: primary human foreskin fibroblasts; actives raise or lower the signal
In short: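 Human skin fibroblasts (primary), hDFCGF system; compound exposure 24 h; TIMP-1 by ELISA; bidirectional fit vs DMSO negative control; overt cytotoxicity by SRB in parallel wells.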

[13] = read-out: Monokine induced gamma interferon (MIG), CXCL9 (gene 4283); test: BSK_hDFCGF_MIG: BioMAP Diversity Plus: hDFCGF Assay for Monokine induced gamma interferon (MIG) Biomarker Activity (AID 2283063); details: primary human foreskin fibroblasts; actives raise or lower the signal
In short: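 Chemicals were added to primary human foreskin fibroblast cultures, which were sampled 24 h later. MIG levels were then quantified by ELISA and responses fitted in both directions relative to DMSO.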

[14] = read-out: Matrix Metallopeptidase 1 (MMP1), MMP1 (gene 4312); test: BSK_hDFCGF_MMP1: BioMAP Diversity Plus: hDFCGF Assay for Matrix Metallopeptidase 1 (MMP1) Biomarker Activity (AID 2283064); details: primary human foreskin fibroblasts; actives raise or lower the signal
In short: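 Human foreskin fibroblasts exposed to chemical for 24 h; MMP1 detected by ELISA, with DMSO as baseline for bidirectional fitting.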

[15] = read-out: Plasminogen activator inhibitor-1 (PAI1), SERPINE1 (gene 5054); test: BSK_hDFCGF_PAI1: BioMAP Diversity Plus: hDFCGF Assay for Plasminogen activator inhibitor-1 (PAI1) Biomarker Activity (AID 2283066); details: primary human foreskin fibroblasts; actives raise or lower the signal
In short: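 PAI-1 levels in human dermal foreskin fibroblasts were quantified by ELISA 24 h after dosing, with gain or loss analysed against DMSO. Overt cytotoxicity was checked by sulforhodamine B total-protein staining in parallel cultures.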

[16] = read-out: Intercellular Adhesion Molecule 1 (ICAM1), ICAM1 (gene 3383); test: BSK_KF3CT_ICAM1: BioMAP Diversity Plus: KF3CT Assay for Intercellular Adhesion Molecule 1 (ICAM1) Biomarker Activity (AID 2283067); details: primary human keratinocytes with fibroblasts; actives raise or lower the signal
In short: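 ICAM-1 levels are measured by ELISA 24 h after dosing a primary human co-culture of keratinocytes and foreskin fibroblasts. Activity in either direction is fitted relative to DMSO vehicle.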

[17] = read-out: Interferon-gamma inducible Protein 10 (IP10), CXCL10 (gene 3627); test: BSK_KF3CT_IP10: BioMAP Diversity Plus: KF3CT Assay for Interferon-gamma inducible Protein 10 (IP10) Biomarker Activity (AID 2283068); details: primary human keratinocytes with fibroblasts; actives raise or lower the signal
In short: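 In a primary skin co-culture of keratinocytes and fibroblasts, IP-10 is quantified by ELISA at 24 h after dosing. SRB staining of parallel wells monitors overt toxicity. Curves are fitted both directions against DMSO.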

[18] = BSK_KF3CT_SRB: Viability Assessment in the BioMAP Diversity Plus: KF3CT Assay (AID 2283069); details: primary human keratinocytes with fibroblasts;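 further: read 24 h after compound addition; fitted for both signal gain and loss against DMSO baseline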
In short: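 Overt cytotoxicity is assessed as total protein by sulforhodamine B staining in parallel human skin co-cultures at 24 h after dosing. DMSO serves as negative control and baseline.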

[19] = read-out: Vascular cell adhesion molecule 1 (VCAM1), VCAM1 (gene 7412); test: BSK_hDFCGF_VCAM1: BioMAP Diversity Plus: hDFCGF Assay for Vascular cell adhesion molecule 1 (VCAM1) Biomarker Activity (AID 2283065); details: primary human foreskin fibroblasts; actives raise or lower the signal;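 on AC50: VCAM-1 protein level quantified by ELISA after 24 h chemical exposure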
In short: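 Human foreskin fibroblast primary cells, chemical exposure 24 h; VCAM-1 by ELISA; bidirectional fit, DMSO = negative control/baseline.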

[20] = BSK_hDFCGF_Proliferation: Cell Proliferation Assessment in the BioMAP Diversity Plus: hDFCGF Assay (AID 2283059); details: primary human foreskin fibroblasts;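 further: curves fitted for both rise and fall of signal versus DMSO baseline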
In short: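 Primary human foreskin fibroblasts, sub-confluent; […]; 10% TCA fix, 0.1% SRB stain, A560 total protein. Gain/loss fitted bidirectionally vs DMSO control.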

Measured: AC50

FC(F)(Br)C(F)(F)C(F)(F)C(F)(F)C(F)(F)C(F)(F)Br
not listed: [19] | [20]
inactive: all other assays above

FC(F)(F)C(F)(F)C(F)(F)N(C(F)(F)C(F)(F)C(F)(F)F)C(F)(F)C(F)(F)C(F)(F)F
not listed: [9] | [20]
inactive: all other assays above

O=C(O)C(F)(F)C(F)(F)F
not listed: [9] | [19] | [20]
inactive: all other assays above

FC(F)(F)C(F)(F)C(F)(F)CI
not listed: [9] | [19]
inactive: all other assays above

CCCCCCCOC(=O)c1ccccc1C(=O)OCCCCCCC
not listed: [9] | [19]
inactive: all other assays above

C=C(C)C(=O)OCC(F)(F)C(F)(F)C(F)(F)F
not listed: [9] | [19] | [20]
inactive: all other assays above

CCCCCCOC(=O)c1ccccc1O
active: [4] 38.1 µM and 40.6 µM | [7] 24.5 µM and 16.9 µM | [20] 15.1 µM and 14.2 µM | [10] 34.8 µM and 35.1 µM | [11] 40 µM and 44.8 µM | [12] 39.7 µM and 31.2 µM | [13] 18.2 µM and 21.3 µM | [14] 35.8 µM | [19] 33.1 µM and 35.3 µM | [15] 39.3 µM and 39.6 µM
inactive: [1] | [2] | [3] | [5] | [6] | [8] | [16] | [17] | [18]

CC(CCl)OP(=O)(OC(C)CCl)OC(C)CCl (stereo unspecified)
active: [15] 15.9 nM
not listed: [9] | [20]
inactive: all other assays above

OCC(F)(F)C(F)(F)C(F)(F)C(F)(F)C(F)(F)C(F)F
not listed: [9] | [19]
inactive: all other assays above
